The values that follow are results of earlier work, collected in PubChem BioAssay AID977611.

Out of some 3,900 compounds screened, about 3,900 (100%) were called active. No cut-off is given here; in the data, nearly all actives have Kd up to about 4200 µM. The set was probably picked from earlier hits. Some of the results follow. Where a SMILES comes first, the peptide text is derived from it. Non-standard residues stand in square brackets, D forms with d. Residues, ends and D or L forms follow the SMILES beside them. Orn(CH(NH2)2) = NC(N)NCCC[C@H](N)C(=O)O

The data set in a line: PubChem AID 977611. As to conditions: PDB protein-ligand complexes, literature Kd.

The Kd is the free concentration of one partner at which half of the binding sites on the other are occupied at equilibrium, for simple one-to-one binding. With `O[C@@H]1[C@H](O)CO[C@](O)(CO[P+](O)(O)O)[C@H]1O`, for the setting “protein: GLUCOKINASE REGULATORY PROTEIN, PDB entry 4bb9”, the Kd was 1 µM (active).

In the case of `O=C(NCCC1C=CCCC1)Nc1ccc2nnsc2c1` (configuration not stated), the Kd (protein: Protein arginine N-methyltransferase 3, PDB entry 3smq) is 9.5 µM (active).

For `OC[C@H]1O[C@@H](Oc2ccc([C@@H](c3ccc(O)c(Cl)c3)c3ccccc3S(O)(O)O)cc2Cl)[C@H](O)[C@@H](O)[C@H]1O`, the Kd (protein: PA-I galactophilic lectin, PDB entry 4lk6) is 6.3 µM (active).

In the case of `C/C(=C/C=C/C(C)=C/C(=O)O)Cc1cccc2ccc(C)cc12`, the Kd (protein: Retinoic acid receptor RXR-alpha, PDB entry 4poj) is 0.008 µM (active).

Consider `NCc1ccc2occc2c1`, for which the dissociation constant (Kd) (protein: CATIONIC TRYPSIN, PDB entry 4ab9) is 466 µM (active).

Regarding `NC1C=CN([C@@H]2O[C@H](CNC(=O)c3c[nH]c4scc[n+]34)[C@@H](O)[C@H]2O)C(=O)N1` (some centres not stated), the Kd (protein: 2-C-methyl-D-erythritol 2,4-cyclodiphosphate synthase, PDB entry 3q8h) is 70 µM (active).

With `NC1C=CN([C@@H]2O[C@H](CO)[C@@H](O)[C@H]2O)C(=O)N1` (some centres not stated), the Kd (protein: Peptidyl-tRNA hydrolase, PDB entry 4jwk) is 0.00479 µM (active).

Take `O=C(CCN1CCCCC1)N1CCc2[nH]c(=O)c3cc(F)ccc3c2C1`: the Kd (protein: Putative ADP-ribosyltransferase Certhrax, PDB entry 4fxq) is 1.7 µM (active).

As to `C[C@H]1CCC[C@H](C[C@H]2Cc3cc(O)cc(O)c3C(=O)O2)O1`, for the setting “protein: Lysine--tRNA ligase, PDB entry 4pg3”, the equilibrium dissociation constant (Kd) was 0.014 µM (active).

For `CC[C@H](C)[C@H](N)C(=O)N[C@@H](CCC(=O)O)C(=O)N[C@@H](CC(C)C)C(=O)N1CCC[C@H]1C(=O)N[C@@H](CCC(=O)O)C(=O)N[C@H](C(=O)N1CCC[C@H]1C(=O)N[C@@H](CO)C(=O)N[C@@H](CCC(=O)O)C(=O)N1CCC[C@H]1C(=O)N[C@@H](CC(C)C)C(=O)N1CCC[C@H]1C(=O)O)C(C)C` (H-IELPEVPSEPLP-OH), the Kd (protein: Vacuolar protein sorting-associating protein 4A, PDB entry 2k3w) was 5.8 µM (active).

On to `CC[C@H](C)[C@H](NC(=O)[C@@H](NC(=O)[C@H](CC(C)C)NC(=O)[C@H](C)NC(=O)[C@@H]1CCCN1C(=O)[C@H](CC(C)C)NC(=O)[C@@H](NC(=O)[C@@H]1CCCN1C(=O)[C@H](CCCCN)NC(=O)[C@H](CCCNC(N)N)NC(=O)[C@H](C)N)C(C)C)[C@@H](C)O)C(=O)N[C@@H](C)C(=O)O` (H-A[Orn(CH(NH2)2)]KPVLPALTIA-OH), for which the Kd (protein: Mitogen-activated protein kinase 1 (R77A, E314A, I255G, C162S mutation), PDB entry 4h3q) is 8 µM (active).

Take `CC[C@H](C)[C@H](NC(=O)[C@H](CC(C)C)NC(=O)[C@@H]1CCCN1C(=O)[C@@H]1CCCN1C(=O)[C@@H]1CCCN1C(=O)[C@H](CC(N)=O)NC(=O)[C@H](CO)NC(=O)[C@@H](NC(=O)[C@@H](N)[C@@H](C)O)[C@@H](C)CC)C(=O)N[C@@H](CO)C(=O)N[C@@H](CO)C(=O)N[C@@H](C)C(=O)N[C@@H](CCCCN)C(=O)O` (H-TISNPPPLISSAK-OH): for the setting “protein: The MYND domain (NHR4) of ETO, PDB entry 2odd”, the dissociation constant (Kd) is 109 µM (active).

On to `CC[C@H](C)[C@H](NC(=O)[C@H](CO)NC(=O)[C@@H]1CCCN1C(=O)[C@H](C)N)C(=O)N[C@@H](CC(=O)O)C(=O)N[C@@H](CCCNC(N)N)C(=O)N[C@@H](CO)C(=O)N[C@H](C(=O)N[C@@H](CCCCN)C(=O)N1CCC[C@H]1C(=O)N1CCC[C@H]1C(=O)N[C@@H](CC(C)C)C(=O)O)[C@@H](C)O` (H-APSID[Orn(CH(NH2)2)]STKPPL-OH), for which, for the setting “protein: Grb2-related adaptor protein 2(C-terminal SH3 domain (SH3C) of Mona/Gads, PDB entry 1oeb”, the Kd is 0.118 µM (active).

For the molecule `CC[C@H](C)[C@H](NC(=O)[C@H](Cc1ccccc1)NC(=O)[C@H](CCCCN)NC(=O)CN)C(=O)N1CCC[C@H]1C(=O)N[C@@H](CO)C(=O)N[C@@H](CCCNC(N)N)C(=O)N1CCC[C@H]1C(=O)N[C@@H](C)C(=O)N1CCC[C@H]1C(=O)N[C@@H](CCCCN)C(=O)N1CCC[C@H]1C(=O)N1CCC[C@H]1C(=O)N[C@@H](CO)C(=O)N[C@@H](CO)C(=O)N[C@@H](C)C(=O)O` (H-GKFIPS[Orn(CH(NH2)2)]PAPKPPSSA-OH), the dissociation constant (Kd) (protein: NAP1-binding protein 2, PDB entry 2lcs) was 0.2 µM (active).

Take `CC[C@H](C)[C@H](NC(=O)[C@@H](NC(=O)[C@@H](N)CS)[C@@H](C)CC)C(=O)N[C@@H](CO)C(=O)N[C@@H](C)C(=O)N[C@@H](CCSC)C(=O)N1CCC[C@H]1C(=O)N[C@H](C(=O)N[C@@H](CCCCN)C(=O)N[C@@H](CO)C(=O)N[C@@H](CO)C(=O)N[C@@H](CCCNC(N)N)C(=O)N[C@@H](CCCCN)C(=O)N[C@@H](C)C(=O)N[C@@H](CCCCN)C(=O)N[C@@H](CCCCN)C(=O)N1CCC[C@H]1C(=O)N[C@@H](C)C(=O)N[C@@H](CCC(N)=O)C(=O)O)[C@@H](C)O` (H-CIISAMPTKSS[Orn(CH(NH2)2)]KAKKPAQ-OH): where the note is “protein: DDEF1 SH3 domain, PDB entry 2rqu”, the Kd is 23.6 µM (active).

For H-ELPLVKI-OH, under “protein: Chaperone protein DnaK, PDB entry 4ezz”, the Kd was 6.4 µM (active).

On to H-KPAAVVAPI-OH, for which the Kd (protein: Ubiquitin ligase SIAH1, PDB entry 2a25) is 24 µM (active).
